# The supplement of paper PMC9262897, “Low-cost anti-mycobacterial drug discovery using engineered E. coli” (Nature Communications, 2022)
# ± gives the standard deviation of the averaged measurements.
# What was measured:
# Assay in all cases: growth (OD600 after 10 h); higher = more growth (less inhibition)
# [1] = system: E. coli TESEC Alr+ wild-type control; details: compound 0.1 mM; raw OD600 reference: median of DMSO wells 0.241, cell-free background 0.041
# Experimental: (§1)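 TESEC Mtb Alr E. coli, or the Alr+ wild-type control, in 384-well plates with Prestwick library compounds at 0.1 mM and 1% DMSO, across arabinose induction levels of 1E3 to 1E7 nM. Growth is read as OD600 after 10 h at 37 °C in triplicate biological replicates.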
# E. coli TESEC Mtb Alr [2] = details: compound 0.1 mM
# Experimental: as §1
# E. coli TESEC Mtb Asd = details: compound 0.1 mM
# Experimental: (§2)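 TESEC E. coli strains in which the native enzyme is deleted and replaced by arabinose-inducible Mtb Asd, DapB, CysH or TrpD, each grown in its selective medium. Strains were screened against the Prestwick library at 0.1 mM and 1% DMSO in 384-well format at low and high arabinose induction. Growth is read as OD600 after 10 h in triplicate.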
# E. coli TESEC Mtb DapB = details: compound 0.1 mM
# Experimental: as §2
# [3] = system: E. coli TESEC Alr+ wild-type control; details: compound 0.1 mM; raw OD600 reference: median of DMSO wells 0.49, cell-free background 0.052
# Experimental: (§3)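 TESEC Mtb Alr E. coli (ΔaraC ΔtolC ΔentC Δalr ΔdadX, arabinose-inducible Mtb Alr) or the Alr+ wild-type control strain, grown in defined M9-fructose medium without D-alanine in 96-well plates with Prestwick library compounds at 0.1 mM and 1% DMSO. Low Alr induction is 0.1 µM arabinose and high induction is 10 mM arabinose.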
# E. coli TESEC Mtb Alr [4] = details: compound 0.1 mM; remark: listed apart in the source
# Experimental: as §3
# [5] = arabinose 1000 nM, raw OD600 reference: median of DMSO wells 0.294, cell-free background 0.041
# [6] = arabinose 10000 nM, raw OD600 reference: median of DMSO wells 0.264, cell-free background 0.041
# [7] = arabinose 100000 nM, raw OD600 reference: median of DMSO wells 0.201, cell-free background 0.041
# [8] = arabinose 1000000 nM, raw OD600 reference: median of DMSO wells 0.193, cell-free background 0.041
# [9] = arabinose 10000000 nM, raw OD600 reference: median of DMSO wells 0.146, cell-free background 0.041
# [10] = arabinose induction (level): High, raw OD600 reference: median of DMSO wells 0.331, cell-free background 0.041
# [11] = arabinose induction (level): Low, raw OD600 reference: median of DMSO wells 0.417, cell-free background 0.041
# [12] = arabinose induction (level): High, raw OD600 reference: median of DMSO wells […], cell-free background 0.041
# [13] = arabinose induction (level): Low, raw OD600 reference: median of DMSO wells 0.227, cell-free background 0.041
# [14] = arabinose 100 nM, raw OD600 reference: median of DMSO wells 0.413, cell-free background 0.052
# [15] = arabinose 10000000 nM, raw OD600 reference: median of DMSO wells […], cell-free background 0.052
Structure (SMILES),growth [1],growth (E. coli TESEC Mtb Alr [2]; [5]),growth (E. coli TESEC Mtb Alr [2]; [6]),growth (E. coli TESEC Mtb Alr [2]; [7]),growth (E. coli TESEC Mtb Alr [2]; [8]),growth (E. coli TESEC Mtb Alr [2]; [9]),growth (E. coli TESEC Mtb Asd; [10]),growth (E. coli TESEC Mtb Asd; [11]),growth (E. coli TESEC Mtb DapB; [12]),growth (E. coli TESEC Mtb DapB; [13]),growth [3],growth (E. coli TESEC Mtb Alr [4]; [14]),growth (E. coli TESEC Mtb Alr [4]; [15])
COc1cc([S+](C)[O-])ccc1-c1nc2cccnc2[nH]1 (centres undefined) [Sulmazole],0.227 ± 0.0056,0.282 ± 0.023,0.264 ± 0.0096,0.161 ± 0.027,0.2 ± 0.0059,0.1223 ± 0.00055,0.231 ± 0.039,0.387 ± 0.049,0.18 ± 0.0052,0.209 ± 0.0037,0.4254 ± 0.0034,0.392 ± 0.0053,0.342 ± 0.034
OC(Cn1cncn1)(Cn1cncn1)c1ccc(F)cc1F [Fluconazole],0.2384 ± 0.0019,0.29 ± 0.005,0.276 ± 0.0067,0.187 ± 0.029,0.211 ± 0.0083,0.14 ± 0.0056,0.267 ± 0.015,0.283 ± 0.037,0.195 ± 0.013,0.213 ± 0.032,0.505 ± 0.049,0.411 ± 0.012,0.357 ± 0.017
CCc1ccc(CCOc2ccc(CC3SC(=O)NC3=O)cc2)nc1 (centres undefined) [Pioglitazone],0.225 ± 0.0024,0.268 ± 0.012,0.267 ± 0.0054,0.176 ± 0.0064,0.164 ± 0.002,0.15 ± 0.0092,0.292 ± 0.045,0.334 ± 0.04,0.191 ± 0.0045,0.191 ± 0.011,0.577 ± 0.076,0.426 ± 0.018,0.358 ± 0.023
N=C(NCCCCCCNC(=N)NC(=N)Nc1ccc(Cl)cc1)NC(=N)Nc1ccc(Cl)cc1 [Chlorhexidine],0.04463 ± 0.00035,0.0435 ± 0.00051,0.0456 ± 0.003,0.0447 ± 0.0014,0.04363 ± 0.00015,0.0449 ± 0.0005,0.0592 ± 0.0021,0.0584 ± 0.0011,0.0506 ± 0.0011,0.0542 ± 0.0085,0.0486 ± 0.0014,0.04807 ± 5.8e-05,0.054 ± 0.0013
CCC1NC(=O)c2cc(S(N)(=O)=O)c(Cl)cc2N1 (centres undefined) [Quinethazone],0.248 ± 0.0085,0.281 ± 0.0094,0.266 ± 0.0054,0.219 ± 0.0029,0.199 ± 0.0047,0.13 ± 0.0037,0.419 ± 0.029,0.445 ± 0.051,0.212 ± 0.021,0.238 ± 0.047,0.463 ± 0.013,0.415 ± 0.006,0.354 ± 0.022
CCOC(=O)C1=C(C)NC(C)=C(C(=O)OCC)C1c1ccccc1/C=C/C(=O)OC(C)(C)C [Lacidipine],0.2596 ± 0.0023,0.308 ± 0.013,0.247 ± 0.0068,0.201 ± 0.017,0.119 ± 0.0029,0.156 ± 0.0078,0.299 ± 0.12,0.346 ± 0.043,0.157 ± 0.0032,0.182 ± 0.0034,0.521 ± 0.056,0.429 ± 0.017,0.322 ± 0.023
CC(=O)c1ccc(S(=O)(=O)NC(=O)NC2CCCCC2)cc1 [Acetohexamide],0.253 ± 0.0047,0.284 ± 0.0099,0.242 ± 0.0032,0.191 ± 0.024,0.162 ± 0.0024,0.156 ± 0.0038,0.268 ± 0.082,0.455 ± 0.029,0.19 ± 0.0083,0.232 ± 0.024,0.526 ± 0.01,0.405 ± 0.0044,0.316 ± 0.0099
CC[N+](C)(CC)CCC[n+]1c(-c2ccccc2)c2cc(N)ccc2c2ccc(N)cc21 [Propidium iodide],0.0949 ± 0.011,0.135 ± 0.023,0.116 ± 0.028,0.15 ± 0.02,0.0816 ± 0.0028,0.0888 ± 0.012,0.0925 ± 0.0048,0.0953 ± 0.0048,0.137 ± 0.027,0.111 ± 0.021,0.0675 ± 0.0008,0.221 ± 0.13,0.0665 ± 0.0008
